Data reported in PubChem BioAssay (EPA / NIEHS).
Several values for one entry are separate records, joined by “and”; a condition that tells them apart may be missing. Equal entries are not always repeated. Records with an inconclusive call do not appear. More than one record can exist for a structure, and the calls need not agree. Activity calls are given as the source filed them. How the source made its calls, unless noted: active means hit-call score of the fitted dose curve at least 0.9, where 1 is the maximum; inconclusive means response in the unintended direction; inactive means score below 0.9.

Assays:
[1] = Tanguay_ZF_120hpf_CIRC_legacy: (Legacy) Oregon State University Tanguay Lab 120 Hour Post-fertilization zebrafish Assay for Circulatory Malformation (AID 2283651)
In short: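 Tropical 5D wild-type embryos, dechorionated with pronase at 4 hpf, were placed singly in wells at 6 hpf and exposed statically at 28C to 120 hpf (0.64% DMSO final). Circulatory malformation was scored present/absent by brightfield microscopy.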

[2] = Tanguay_ZF_120hpf_SWIM_legacy: (Legacy) Oregon State University Tanguay Lab 120 Hour Post-fertilization zebrafish Assay for Swim Bladder Malformation (AID 2283654);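 further: swim bladder malformation in each larva scored yes or no under brightfield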
In short: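 Dechorionated Tropical 5D wild-type embryos, placed singly from 6 hpf, were statically exposed at 28C to 120 hpf with 0.64% DMSO final; swim bladder malformation was scored present/absent by brightfield microscopy, gain of signal relative to DMSO controls.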

[3] = Tanguay_ZF_120hpf_TRUN_legacy: (Legacy) Oregon State University Tanguay Lab 120 Hour Post-fertilization zebrafish Assay for Truncated Body (AID 2283655)
In short: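 Binary presence/absence of truncated body is recorded at 120 hpf by brightfield, with non-mortality endpoints skipped after death. Exposure is static from 6 hpf in sealed dark plates at 28C, using dechorionated wild-type zebrafish, 0.64% DMSO.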

[4] = Tanguay_ZF_120hpf_NC_legacy: (Legacy) Oregon State University Tanguay Lab 120 Hour Post-fertilization zebrafish Assay for Notochord and Tail Malformation (AID 2283656)
In short: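 Dechorionated 5D zebrafish, 1/well from 6 hpf; static exposure to 120 hpf, 28C, sealed, dark; final DMSO 0.64% v/v. NC scored binary (present/absent); dead embryos not scored. Fit vs DMSO baseline, gain direction.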

[5] = read-out: ABC Transporter (ABCB1), ABCB1 (gene 5243); test: CLD_ABCB1_6hr: CellzDirect (CLD) Gene Expression Assay for ABC Transporter (ABCB1) at 6 hours (AID 2283659);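 further: hits raise ABCB1 transcript above the DMSO vehicle baseline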
In short: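 Primary human hepatocytes (two donor preparations) dosed daily for two days with chemicals at multiple concentrations, 0.2% DMSO vehicle; harvested 6 h post-dose. ABCB1 mRNA induction quantified by qNPA chemiluminescence; gain-of-signal fitted versus DMSO.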

[6] = read-out: xenobiotic metabolism (CYP1A1), CYP1A1 (gene 1543); test: CLD_CYP1A1_6hr: CellzDirect (CLD) Gene Expression Assay for xenobiotic metabolism (CYP1A1) at 6 hours (AID 2283661);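 on AC50: potency for transcript induction above DMSO vehicle baseline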
In short: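 Primary human hepatocytes from two donors, compound versus 0.2% DMSO vehicle. CYP1A1 mRNA measured 6 h after dosing by quantitative nuclease protection assay with chemiluminescent read-out; induction fitted relative to DMSO, cytotoxicity flagged by microscopy.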

[7] = CCTE_Simmons_CellTiterGLO_HEK293T: Viability Assessment in CCTE's Assays for Thyroperoxidase (TPO) Inhibition, Simmons Lab (AID 2283665);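 on AC50: cells exposed to compound for 24 h before readout; actives reduce ATP signal below DMSO vehicle meaning cytotoxicity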
In short: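 HEK293T cells in DMEM with 1% FBS were dosed with 8 concentrations (5 nM–87.5 uM final, 0.5% DMSO) for 24 hr at 37C; ATP content was read by CellTiter-Glo luminescence, loss-of-signal versus DMSO, three biological replicates.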

[8] = Tanguay_ZF_120hpf_TR_legacy: (Legacy) Oregon State University Tanguay Lab 120 Hour Post-fertilization zebrafish Assay for Touch Response (AID 2283667)
In short: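 Tropical 5D wild-type zebrafish embryos were exposed statically in sealed, foil-covered plates at 28C until 120 hpf, with 0.64% (vol/vol) final DMSO. Touch response was scored as present or absent; embryos that died were not scored.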

[9] = read-out: sulfotransferase (SULT2A), SULT2A1 (gene 6822); test: CLD_SULT2A_6hr: CellzDirect (CLD) Gene Expression Assay for sulfotransferase (SULT2A) at 6 hours (AID 2283669);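 further: hits raise transcript level above the DMSO vehicle baseline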
In short: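 Primary human hepatocytes from two donor preparations were dosed daily with chemicals or 0.2% DMSO and harvested at 6 h. Transcript induction read by qNPA chemiluminescence, fitted for gain of signal relative to DMSO; morphology-based cytotoxicity annotated.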

[10] = read-out: glucuronosyltransferase (UGT1A1), UGT1A1 (gene 54658); test: CLD_UGT1A1_6hr: CellzDirect (CLD) Gene Expression Assay for glucuronosyltransferase (UGT1A1) at 6 hours (AID 2283672)
In short: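 Primary human hepatocytes from two donor preparations, dosed with fresh solutions in 0.2% DMSO, harvested at 6 h. UGT1A1 mRNA measured by qNPA chemiluminescence; induction fitted upward versus DMSO.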

[11] = read-out: ABC Transporter (ABCB11), ABCB11 (gene 8647); test: CLD_ABCB11_24hr: CellzDirect (CLD) Gene Expression Assay for ABC Transporter (ABCB11) at 24 hours (AID 2283674; active means hit-call score of the fitted dose curve at least 0.9, where 1 is the maximum; inactive means score below 0.9)
In short: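 Primary human hepatocytes were dosed daily for two days, with 0.2% DMSO vehicle. ABCB11 mRNA induction was measured at 24 hours by quantitative nuclease protection assay with chemiluminescence. Gain of signal was fitted relative to DMSO.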

[12] = read-out: ABC Transporter (ABCB11), ABCB11 (gene 8647); test: CLD_ABCB11_6hr: CellzDirect (CLD) Gene Expression Assay for ABC Transporter (ABCB11) at 6 hours (AID 2283675);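 further: hits raise ABCB11 mRNA level so AC50 marks induction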
In short: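 Human primary hepatocytes (two donor preparations) given fresh chemical daily at multiple concentrations, vehicle 0.2% DMSO. ABCB11 mRNA induction measured 6 h after dosing by qNPA chemiluminescence versus DMSO; cytotoxicity annotated from morphology.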

[13] = read-out: xenobiotic metabolism (CYP1A2), CYP1A2 (gene 1544); test: CLD_CYP1A2_6hr: CellzDirect (CLD) Gene Expression Assay for xenobiotic metabolism (CYP1A2) at 6 hours (AID 2283663)
In short: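 Primary human hepatocytes from two donor preparations, dosed daily with multiple concentrations in 0.2% DMSO and harvested at 6 h. CYP1A2 mRNA induction measured by chemiluminescent qNPA, gain of signal fitted against DMSO; cytotoxicity flagged morphologically.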

[14] = read-out: solute carrier (SLC22A6), SLC22A6 (gene 9356); test: LTEA_HepaRG_SLC22A6: Life Technologies and Expression Analysis (LTEA) Assay for solute carrier (SLC22A6) using HepaRG (AID 2283653; active means hit-call score of the fitted dose curve at least 0.9, where 1 is the maximum; inactive means score below 0.9); settings: mRNA level, 48 h; actives raise or lower the signal
In short: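 SLC22A6 transcript was measured by TaqMan qRT-PCR, normalized to three housekeeping genes, after 48 h duplicate exposure of HepaRG cells (100 uM top, half-log steps, 0.5% DMSO); bidirectional fit against vehicle.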

[15] = read-out: solute carrier (SLC10A1), SLC10A1 (gene 6554); test: LTEA_HepaRG_SLC10A1: Life Technologies and Expression Analysis (LTEA) Assay for solute carrier (SLC10A1) using HepaRG (AID 2283657; active means hit-call score of the fitted dose curve at least 0.9, where 1 is the maximum; inactive means score below 0.9); settings: mRNA level, 48 h; actives raise or lower the signal
In short: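 Differentiated HepaRG cells were plated 48 h, then exposed in serum-free induction medium for 48 h to 8 concentrations (top 100 uM, half-log steps, 0.5% DMSO). SLC10A1 mRNA was quantified by qRT-PCR normalized to ACTB, GAPDH, POLR2A; bidirectional fit versus DMSO.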

[16] = read-out: matrix metalloproteinase-1 (MMP1), MMP1 (gene 4312); test: LTEA_HepaRG_MMP1: Life Technologies and Expression Analysis (LTEA) Assay for matrix metalloproteinase-1 (MMP1) using HepaRG (AID 2283658; active means hit-call score of the fitted dose curve at least 0.9, where 1 is the maximum; inactive means score below 0.9); settings: mRNA level, 48 h; actives raise or lower the signal
In short: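 qRT-PCR (TaqMan, Fluidigm arrays) of MMP1 transcript, normalized against three housekeeping genes and fitted in both directions relative to 0.5% DMSO vehicle. Human HepaRG cultures received duplicate 48 h exposures across 8 points, highest 100 uM with half-log steps.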

[17] = read-out: Cytochrome P450 (CYP24A1_1), CYP24A1 (gene 1591); test: LTEA_HepaRG_CYP24A1_1: Life Technologies and Expression Analysis (LTEA) Assay for Cytochrome P450 (CYP24A1_1) using HepaRG (AID 2283671; active means hit-call score of the fitted dose curve at least 0.9, where 1 is the maximum; inactive means score below 0.9); settings: mRNA level, 48 h; actives raise or lower the signal
In short: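 HepaRG, 48 h exposure, 8-pt half-log series from 100 uM in 0.5% DMSO, duplicates. Readout: TaqMan qRT-PCR of CYP24A1 mRNA, housekeeping-normalized (ACTB/GAPDH/POLR2A). Bidirectional curve fit vs DMSO baseline.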

[18] = read-out: organic anion transporter (SLCO1B1), SLCO1B1 (gene 10599); test: CLD_SLCO1B1_6hr: CellzDirect (CLD) Gene Expression Assay for organic anion transporter (SLCO1B1) at 6 hours (AID 2283668);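 further: active means mRNA induction above DMSO baseline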
In short: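 Primary human hepatocytes dosed daily with test chemicals (multiple concentrations) in 0.2% DMSO vehicle; harvested at 6 h. SLCO1B1 mRNA quantified by qNPA chemiluminescence, fitted as gain-of-signal versus DMSO; cytotoxicity from phase-contrast morphology flagged alongside.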

[19] = system: Thyroperoxidase (TPO), gene 54314; test: CCTE_Simmons_AUR_rTPO: CCTE's Amplex UltraRed Assay for Thyroperoxidase (TPO) Inhibition, Simmons Lab (AID 2283662);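 further: potency for loss of signal meaning inhibition of peroxidase activity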
In short: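 Cell-free peroxidase activity assay using rat thyroid gland microsomes with excess H2O2 (300 uM) and 25 uM Amplex UltraRed. Compounds tested from 5 nM to 87.5 uM; fluorescence measured after 30 min at 37C, analysed relative to DMSO baseline.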

Measured: AC50

CC(=O)S[C@@H]1CC2=CC(=O)CC[C@]2(C)[C@H]2CC[C@@]3(C)[C@@H](CC[C@@]34CCC(=O)O4)[C@H]12
inactive: [1] | [2] | [3] | [4]

CC(C)(c1ccc(O)cc1)c1ccc(O)cc1
inactive: [1] | [2] | [3] | [5] | [7] | [9] | [10] | [11] | [12]
active: [1] 36.7 µM | [2] 37.5 µM | [3] 25.9 µM and 43.8 µM | [6] 0.00719 µM | [8] 47.4 µM and 24.4 µM and 46 µM

CCOC(=O)COc1cc(-n2ncc(C(F)(F)F)c(C)c2=O)c(F)cc1Cl
inactive: [1] | [2] | [3] | [5] | [6] | [8] | [9] | [10]

CCNc1nc(N)nc(Cl)n1
not listed: [7] | [14] | [15] | [16] | [17] | [18] | [19]
inactive: all other assays above

O=C(O)c1ccccc1
inactive: [1] | [14] | [2] | [3] | [15] | [16] | [8] | [17]

COc1c(Cl)ccc(Cl)c1C(=O)O
inactive: [1] | [3] | [5] | [6] | [8] | [18] | [9] | [10] | [12]

OB(O)O
inactive: [1] | [2] | [3] | [8] | [18] | [10] | [11] | [12]

CC1(C)C(C=C(Cl)Cl)C1C(=O)OCc1cccc(Oc2ccccc2)c1 (stereo not given)
inactive: [2] | [3] | [6] | [18] | [9] | [10] | [12]

CCOC(=O)[C@H](C)Oc1ccc(Oc2nc3ccc(Cl)cc3o2)cc1
inactive: [5] | [18] | [9] | [10] | [11] | [12]
active: [6] 3.97 µM

CCOC(=O)NCCOc1ccc(Oc2ccccc2)cc1
inactive: [1] | [2] | [5] | [6] | [8] | [18] | [9] | [10] | [12]

CCOC(=O)C(C)Oc1ccc(Oc2cnc3cc(Cl)ccc3n2)cc1 (stereo not given)
inactive: [1] | [2] | [3] | [8] | [10] | [11]

CCSC(=O)N(CC(C)C)CC(C)C
inactive: [2] | [3] | [6] | [8] | [18] | [9] | [10] | [12]

CCCOC(=O)NCCCN(C)C
inactive: [1] | [2] | [5] | [6] | [8] | [9] | [12]

CCCCC(CC)CN1C(=O)C2C3C=CC(C3)C2C1=O (stereo not given)
active: [6] 6.62 µM
inactive: [2] | [3] | [5] | [8] | [9] | [10] | [12]

N[C@@H](Cc1cc(I)c(Oc2ccc(O)c(I)c2)c(I)c1)C(=O)O
inactive: [1] | [3]
active: [19] 2.92 µM | [7] 43.8 µM | [8] 7.63 µM
